Several values for one entry are separate records, joined by “and”; a condition that tells them apart may be missing. Equal values may be shown once. About 2,200 (0.85%) of roughly 260,000 compounds were called active. The sample holds actives, similar compounds and a random draw of the others, so the mix is not that of the screen.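 Rule for the calls: active = compounds whose cAMP rise, as percent of the full-agonist control response, exceeds 60; inactive = the rest.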 Some structures have more than one record in an assay (separate samples or runs), and their calls can disagree.

The target in this assay is Prostaglandin E2 receptor EP2 subtype (Homo sapiens) (UniProt P43116). Put plainly: modulation of human EP2 prostaglandin signaling – cell-based, HTRF cAMP, PGE2 stimulation, primary screen (AID 940).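 Note: rat C6 glioma line stably carrying human EP2 under a CMV promoter; the protocol text gives 20 µM as final concentration; 100% = response of wells given 1 µM PGE2.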 The following applies: EP2-expressing cells, cAMP HTRF FRET, PGE2 co-stimulation; at 25 µM; stronger effect = higher value.
Prostaglandin E2 receptor EP2 subtype (Homo sapiens), sequence (P43116 whole entry, looked up): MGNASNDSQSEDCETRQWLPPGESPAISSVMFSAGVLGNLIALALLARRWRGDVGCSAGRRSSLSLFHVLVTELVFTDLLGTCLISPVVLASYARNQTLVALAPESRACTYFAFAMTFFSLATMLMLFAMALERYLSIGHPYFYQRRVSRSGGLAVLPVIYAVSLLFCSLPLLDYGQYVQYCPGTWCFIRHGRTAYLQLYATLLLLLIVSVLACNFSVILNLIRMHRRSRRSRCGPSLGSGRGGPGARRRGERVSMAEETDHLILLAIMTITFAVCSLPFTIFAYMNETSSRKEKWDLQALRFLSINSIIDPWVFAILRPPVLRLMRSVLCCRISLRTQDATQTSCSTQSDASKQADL
For `O=C(CSc1nc(-c2ccco2)cc(C(F)(F)F)n1)Nc1ccc(Cl)cc1Cl`, the induction is -110% (inactive).

On to `CCn1c(CSc2nc(C)cc(C)n2)nnc1SCC(=O)Nc1cccc(C(F)(F)F)c1`, for which the induction was -10.6% (inactive).

Take `O=C(COC(=O)c1ccccn1)Nc1cccc2ccccc12`: the induction is -6.19% (inactive).

As to `CCC(c1nnnn1C1CCCC1)N(Cc1cccs1)Cc1cc2cccc(C)c2[nH]c1=O` (centres undefined), the induction is 46.6% (inactive).

Consider `O=C(c1ccn[nH]1)N1CCn2cc(C(F)(F)F)nc2C1`, for which the induction was -3.08% (inactive).

On to `CCC(C)(C)c1ccc(OCC(=O)N(C)C)c(C(C)(C)CC)c1`, for which the induction was 76% (active).

As for `Cc1cccc(Cn2c(N3CCN(c4ccccc4)CC3)nc3c2c(=O)n(C)c(=O)n3C)c1`, the induction is 67.6% (active).

Turning to `CC(C)n1c(=O)oc2cc(S(=O)(=O)N3CCCC(C(N)=O)C3)ccc21` (centres undefined), the induction was -51.2% (inactive).

Regarding `Cc1ccc2nc(NC(=O)c3c(O)c4cccc5c4n(c3=O)CC5)sc2c1`, the induction is -11.9% (inactive).

Regarding `CCC(C)c1ccc(O)c(/C=N/O)c1` (centres undefined), the induction is 4.26% (inactive).

Regarding `C=CCn1c(=O)c(C(=O)Nc2cccc(C)n2)c(O)c2ccccc21`, the induction was 2.07% (inactive).

As to `Cc1cc(C#N)c(SCC(N)=O)nc1-c1ccc(F)cc1`, the induction was 65.8% (active).

For `CCOCCCNC(=O)CSc1ncnc2c1sc1nc3ccccc3cc12`, the induction was -36% (inactive).

Consider `CC1(C)CCC[C@@]2(C)C1[C@@H](O)C[C@]1(C)C2CC[C@@H]2[C@@]3(C)CC[C@H](C(C)(C)O)[C@@H]3CC[C@@]21C` (some centres undefined), for which the induction was 16.7% (inactive).

In the case of `Cc1nn2c(NCc3cccnc3)c3c(nc2c1-c1cccs1)CCC3`, the induction is -40.8% (inactive).

Turning to `COc1ccc(OC)c(C(=O)CSc2ncnc3c2cnn3-c2ccccc2C)c1`, the induction is 44.3% (inactive).

Consider `Cc1ccc(-n2c(SCC(=O)Nc3ccc4c(c3)OCO4)nnc2-c2ccccn2)cc1`, for which the induction was 4.01% (inactive).

Consider `COc1cc(OC)cc(OCC(O)Cn2c(C)nc3ccccc32)c1` (centres undefined), for which the induction was -45% (inactive).

Take `Cc1ccccc1OCCCC(=O)Nc1nnc(C2CCCCC2)s1`: the induction is -40.5% (inactive).

For the compound `CN(C(=O)CSc1nc(C2CC2)nc2ccccc12)c1nc(-c2ccccc2)cs1`, the induction is 0.29% (inactive).

Consider `CCOC(=O)c1c(-c2cccc(C)c2)csc1NC(=O)c1c(-c2ccccc2)noc1C`, for which the induction was 34.1% (inactive).

For `O=c1[nH]c2ccc(S(=O)(=O)N3CCCC(c4ccccc4)C3)cc2[nH]1` (centres undefined), the induction is -114% (inactive).

For `COc1cccc(-c2cnc(OC(C)(C)C)nc2OC(C)(C)C)c1`, the induction was 62% (active).

Turning to `CCc1cc2cc3c(cc2nc1SCC(=O)Nc1ccccc1Br)OCCO3`, the induction is -3.39% (inactive).

Consider `Cc1cc(C)c2[nH]c(=O)c(CN(Cc3ccco3)C(c3nnnn3C3CCCCC3)C(C)C)cc2c1` (centres undefined), for which the induction is 25.3% (inactive).

Take `COc1ccc2c(c1)C(C)=CC(C)(C)N2C(=O)Nc1ccccc1`: the induction was 43% (inactive).

For the compound `C=CCn1c(SCC(=O)Nc2ccccc2F)nc2sc(C)c(C)c2c1=O`, the induction was -87.9% (inactive).

As to `CC(=O)c1ccc2c(ccc3ccccc32)c1`, the induction was -39.4% (inactive).

On to `CC(C)(C)Oc1ncc(Br)c(OC(C)(C)C)n1`, for which the induction was 31.4% (inactive).

With `CCC(C)(C)n1nnnc1CN(Cc1ccc(F)cc1)Cc1cc2cc(C)cc(C)c2[nH]c1=O`, the induction is 29.1% (inactive).

With `CCCCOc1ccc(-c2nnc(-c3ccco3)o2)cc1`, the induction is 66.9% (active).

With `CCCc1nn(CC(=O)NC2CC2)c(=O)c2cc3ccsc3n12`, the induction was -12% (inactive).

`CCN1CCCC1CN(Cc1cc2cc(OC)c(OC)cc2[nH]c1=O)C(=O)Nc1ccccc1Cl` (centres undefined): the induction was -41.6% (inactive).

For the compound `CCCc1nc(SCC(=O)OCC)c2c(C)c(C)sc2n1`, the induction is 74% (active).

As for `COc1cc(-c2nnc(SCC(=O)N3CCC(C)CC3)o2)cc(OC)c1OC`, the induction was -36.6% (inactive).

Take `COC(=O)C1NN=C(C(=O)c2ccc(Br)cc2)C1c1cccc(Br)c1` (centres undefined): the induction was 0.95% (inactive).

On to `CCCNc1ncnc2sc(C)c(C)c12`, for which the induction is 17.6% (inactive).

With `CN(C(=O)Cc1ccccc1F)c1nc2c(s1)CCc1occc1-2`, the induction is -25.4% (inactive).

For `O=c1[nH]c(CSc2ncc(-c3ccc(F)cc3)n2Cc2ccco2)nc2ccccc12`, the induction is 46.2% (inactive) and 68.4% (active).

Turning to `CCCC(=O)Nc1ccc(Cl)c(NC(=O)c2ccc(Br)o2)c1`, the induction is 6.2% (inactive).

As for `CCOc1ccc(/C=N/NC(N)=S)cc1`, the induction was -0.15% (inactive).

With `Fc1ccc(N2N=C(c3cccs3)CC2c2ccco2)c(F)c1` (centres undefined), the induction is 63.6% (active).

As to `COc1ccc(C)c(Cn2c(-c3nonc3N)nc3ccccc32)c1`, the induction is 69% (active).

Regarding `Cc1cc(NC(=O)CSc2nc3cc(Cl)ccc3c(=O)n2Cc2ccco2)no1`, the induction is -4.33% (inactive).

On to `Cc1ccccc1CN1CCC(N2CCCCC2)CC1`, for which the induction was -20.6% (inactive).

Regarding `COc1cc(C)c(-c2csc(NC(=O)C3(C)CCCO3)n2)cc1C` (centres undefined), the induction is -62.2% (inactive).

`Cc1cc2cc(CN(CCO)C(c3nnnn3CC3CCCO3)C(C)C)c(=O)[nH]c2cc1C` (centres undefined): the induction was -0.77% (inactive).

With `CCn1c(COc2ccc(OC)cc2)nnc1SC(C)C(=O)Nc1ccccc1C` (centres undefined), the induction was 28.9% (inactive).

As for `Cc1ccccc1N(C(=O)c1ccco1)C(C(=O)NC1CCCC1)c1ccco1` (centres undefined), the induction is 15% (inactive).

Regarding `O=C(CSc1nc2ccccc2c(=O)n1Cc1ccco1)Nc1ccccc1Cl`, the induction was 67.4% (active).

For the compound `NC(=S)N/N=C/c1coc2cc(Cl)ccc2c1=O`, the induction is 5.33% (inactive).

As to `CCNC(=O)c1c(O)c2cccc3c2n(c1=O)CC3`, the induction is 60.8% (active).

As to `Cc1cc(C)nc(SCCn2c(N3CCC(C)CC3)nc3c2c(=O)[nH]c(=O)n3C)n1`, the induction is 1.48% (inactive).

On to `COc1ccc2cc(C)c3nn(CC(=O)N4CCC(C)CC4)c(=O)n3c2c1`, for which the induction was -70.2% (inactive).

Take `Cc1ccc(C(=O)c2c(NC(=O)c3ccccc3)sc(C)c2C)cc1`: the induction is 8.95% (inactive).

Turning to `O=C(Nc1ccccc1N1CCCCC1)c1ccc2nccnc2c1`, the induction was 87.1% (active).

Regarding `CC1(C)C2CCC1(C)C(OC(=O)CCn1ccnc1)C2` (centres undefined), the induction is -7.75% (inactive).

Turning to `CCOC(=O)C(=O)Nc1sc(C(=O)Nc2cc(C)ccc2C)c(C)c1C(=O)OC`, the induction was -1.65% (inactive).

Turning to `N#Cc1c(NC(=O)CSc2nc3ccccc3c(=O)n2Cc2ccco2)sc2c1CCCC2`, the induction is -3.51% (inactive).

In the case of `CCCC(NC(=O)c1cnc(SC)nc1)c1cccs1` (centres undefined), the induction is -29.9% (inactive).

Regarding `FC(F)(F)c1cccc(-c2cc3ccccc3nc2N2CCCC2)c1`, the induction is 65.5% (active).

On to `CCCOC(=O)Cn1cnc2sc(C)c(-c3ccc(Cl)cc3)c2c1=O`, for which the induction was 27.2% (inactive).

Consider `COc1cc2[nH]c(=O)c(C(=O)NCc3ccc4c(c3)OCO4)c(O)c2cc1OC`, for which the induction was 4.8% (inactive).

Regarding `S=C1Nc2cc(Cl)ccc2Sc2ccccc21`, the induction was 11.7% (inactive).

As for `COc1ccccc1NC(=S)N(Cc1cc2c(C)cc(C)cc2[nH]c1=O)C1CCCC1`, the induction is 3.07% (inactive).

With `COc1ccc(-c2ccc(SCC(=O)N3c4ccccc4CCc4ccccc43)nn2)cc1OC`, the induction was 28.9% (inactive).

On to `Cc1cc(=O)[nH]c(SCC(N)=O)c1C#N`, for which the induction is 24.2% (inactive).

For the compound `CC(C)NC(=O)CN1N=C(c2ccccc2)Cn2c(cc3ccccc32)C1=O`, the induction was -36.4% (inactive).

As to `CC(C)N(C(=O)CSc1nc(COc2ccccc2)nc2ccccc12)C(C)C`, the induction is 60.5% (active) and 78.3% (active).

Take `CCn1c2ccccc2c2cc(CC(N)=O)ccc21`: the induction was 13.3% (inactive).

Regarding `NC(=O)Cn1c(=O)oc2ccccc21`, the induction is 8.45% (inactive).

For `COc1ccccc1NC(=O)Cn1nc(C)n2c(cc3occc32)c1=O`, the induction was -27.1% (inactive).

On to `COc1ccc(NCc2nnc(SCC(=O)Nc3ccccc3OC)n2C)cc1`, for which the induction was -42.3% (inactive).

`CCOc1ccc2cc(C#N)c(SCC(=O)OC)nc2c1`: the induction was 47% (inactive).

With `O=C(Cn1nc(-c2cccnc2)oc1=O)N1CCCC1`, the induction was -282% (inactive).

On to `O=c1oc2ccccc2n1CCCOc1cccc2ccccc12`, for which the induction is 74.5% (active).

Regarding `CCn1c(SCC(=O)Nc2ccc(C(=O)OC)cc2)nnc1-c1cccnc1`, the induction is -7.67% (inactive).

As to `Cc1cccc2cc(CN(Cc3cccs3)C(c3nnnn3C3CCCC3)C(C)C)c(=O)[nH]c12` (centres undefined), the induction is 63.3% (active) and 74.3% (active).

Turning to `CCOc1ccc(-c2nc(-c3cc4ccccc4[nH]c3=O)no2)cc1`, the induction is -8.73% (inactive).

Regarding `CC1(C)Cc2nc3sc4c(SCC(=O)NC(c5ccccc5)c5ccccc5)ncnc4c3cc2CO1`, the induction is 70.1% (active).

Take `Cc1ccc(C)c(NC(=O)c2ccc3nccnc3c2)c1`: the induction was -54% (inactive).

Regarding `Cc1ccc(-c2nsc3c(SCC(=O)N(C)C4CCCCC4)ncnc23)cc1`, the induction was 34.6% (inactive).

Regarding `C=CCNc1nc(-c2sc(NC(=O)c3ccccc3)nc2C)cs1`, the induction was -131% (inactive).

`Cc1occc1-c1nnc(SCC(=O)Nc2ccc3c(c2)OCO3)n1Cc1ccco1`: the induction is 25.1% (inactive).

In the case of `Cc1nc2nc(N)ccc2c(C)c1C`, the induction was -9.42% (inactive).

Turning to `CC1CCCCN1CC(=O)NCc1ccc2c(c1)OCO2` (centres undefined), the induction is 8.14% (inactive).

`O=C(Nc1ccccc1N1CCN(c2ccccc2)CC1)c1cccc(F)c1`: the induction was 48.5% (inactive).

`O=c1c2ccccc2c(-c2ccc(F)cc2)nn1-c1ccc(C(F)(F)F)cc1`: the induction is 47% (inactive).

With `COc1cccc(-c2ccc(NS(=O)(=O)c3ccc4c(c3)CCC(=O)N4)cc2)c1`, the induction is -97.5% (inactive).
